Mdm2 MdmX PPI – human Mdm2/MdmX binding inhibition; AID 485346; O15151+Q00987; SaOS-2 split-luciferase Mdm2/MdmX complementation, luminescence; actives 3% (n = 330,000); inhibition, % at 8 µM;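 active means inhibition of at least 50% at 8 µM in the primary screen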
Target sequence (O15151 whole entry, looked up): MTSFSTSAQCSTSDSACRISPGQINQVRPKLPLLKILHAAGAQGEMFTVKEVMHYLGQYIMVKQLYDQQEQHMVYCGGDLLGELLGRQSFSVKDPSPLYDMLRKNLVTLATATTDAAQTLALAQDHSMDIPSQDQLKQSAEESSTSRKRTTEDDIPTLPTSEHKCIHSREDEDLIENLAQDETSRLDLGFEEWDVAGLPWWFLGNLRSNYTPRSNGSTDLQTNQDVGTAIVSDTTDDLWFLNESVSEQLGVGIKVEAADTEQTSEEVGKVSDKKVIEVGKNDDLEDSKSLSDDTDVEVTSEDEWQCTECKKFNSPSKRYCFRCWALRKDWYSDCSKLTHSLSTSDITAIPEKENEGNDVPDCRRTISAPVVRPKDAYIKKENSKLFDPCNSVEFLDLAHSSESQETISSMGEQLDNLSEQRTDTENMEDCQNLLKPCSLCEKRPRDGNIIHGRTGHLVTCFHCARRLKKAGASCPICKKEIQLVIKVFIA
Target sequence (Q00987 whole entry, looked up): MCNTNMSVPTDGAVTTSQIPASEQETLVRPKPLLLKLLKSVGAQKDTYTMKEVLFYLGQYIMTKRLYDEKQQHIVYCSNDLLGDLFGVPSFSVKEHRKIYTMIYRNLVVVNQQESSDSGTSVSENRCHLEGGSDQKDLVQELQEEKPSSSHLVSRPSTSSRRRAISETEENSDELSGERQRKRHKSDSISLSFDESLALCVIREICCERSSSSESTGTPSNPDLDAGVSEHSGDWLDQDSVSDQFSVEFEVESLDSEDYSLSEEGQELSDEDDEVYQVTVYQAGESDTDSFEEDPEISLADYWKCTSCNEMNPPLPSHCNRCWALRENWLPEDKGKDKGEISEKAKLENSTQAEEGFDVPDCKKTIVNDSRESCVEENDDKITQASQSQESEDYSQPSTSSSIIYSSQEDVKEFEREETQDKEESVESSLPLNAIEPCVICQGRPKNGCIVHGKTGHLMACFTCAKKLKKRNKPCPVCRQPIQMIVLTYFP
CSC inhib – cancer stem cell inhibition; cancer stem cell-like cells viability, luminescence; inhibition, % at 7.5 µM; actives 1.1% (n = 300,000); in the data active means inhibition above about 75%; tested in HMLE shEcad cells
MPTP block – inhibitors of mitochondrial permeability transition pore | AID 602449 | isolated mouse mitochondria, Ca2+ swelling absorbance, 30 min | inhibition, % at 10 µM | actives 1.4% (n = 360,000);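 active means inhibition of 50% or more, scaled per plate between neutral and stimulator controls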;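 further: 0% = DMSO wells given calcium and 100% = 1 mM EGTA wells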
Calb FLC – affects C. albicans growth with fluconazole; growth inhibition, % (test concentration not listed); AID 1979; C. albicans CaCi-2 (fluconazole-resistant clinical isolate) + fluconazole, Alamar Blue growth, 48 h; actives 0.57% (n = 300,000);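 active means growth inhibition above about 58% in most replicates, limit read from the data, passing the limit was not always enough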;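 further: all wells also contain fluconazole at 8 µg/ml as a sub-toxic cotreatment; 0% = median of DMSO wells and 100% = median of geldanamycin control wells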
Beta apoptosis – beta cell apoptosis inhibition. INS-1E cytokine-induced death, ATP luminescence, 48 h; percent of positive-control rescue, neutral wells zero. protection from apoptosis, % (no concentration beside the values). actives 0.8% (n = 300,000);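 active means Every replicate reaches about 75%, or at least half do and their mean reaches it too, limit read from the data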;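 further: 0% = cytokine-treated negative control wells and 100% = positive control rescue; higher means more ATP so stronger rescue from cytokine killing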
Mdm2 MdmX conf – human Mdm2/MdmX binding inhibition, confirmed. luminescent assay. actives 55% (n = 10,000). AID 489028. shares compounds with Mdm2 MdmX PPI. inhibition, % at 8 µM; in the data active means inhibition above about 40%
Full FLuc ctr – inhibits full-length luciferase, flagging false Mdm2/MdmX hits | shares compounds with Mdm2 MdmX PPI | actives 77% (n = 6,200) | inhibition, % at 8 µM | SaOS-2 full-length luciferase counterscreen, luminescence;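 active means mean inhibition at 8 µM reaching about 37%, which flags the compound as non-specific, limit read from the data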;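 further: p53-null SaOS-2 cells with luciferase driven by a doxycycline-inducible promoter; compound on cells about two nights before reading with doxycycline added after day one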
The depositor's hits bear a star; ? = inconclusive; · = no result shown. Only some compounds are listed: those with a hit (about 4.8% of all), similar ones and a draw of the others.

SMILES	Mdm2 MdmX PPI	CSC inhib	MPTP block	Calb FLC	Beta apoptosis	Mdm2 MdmX conf	Full FLuc ctr
Cc1nc2c3cc(F)ccc3n(Cc3ccccc3)c2s1	53.0*	118.4*	2.0	-11.6	100.5*	55.0*	68.6*
O=C(CN1C(=O)c2ccccc2S1(=O)=O)Nc1ncc(Cl)cc1Cl	84.4*	-8.1	-1.0	·	1.6	69.5*	64.0*
CCCn1c(N2CCN(C(=O)Nc3ccc(Cl)cc3)CC2)nc2ccccc21	22.1	18.9	0.0	-9.6	1.4	·	·
Cc1cccc(CCNc2nc3ccccc3n3nnnc23)c1	0.0	4.3	0.4	1.1	4.6	·	·
CC(C)(O)C(=O)NNC(=S)Nc1cccc(C(F)(F)F)c1	-9.1	-6.1	-2.5	-3.2	6.3	·	·
CCC(O)CNC(=O)NC(=C(Cl)Cl)c1ccc(C)c(F)c1 (configuration not stated)	76.5*	14.0	0.8	?	-3.8	36.0	38.2*
COc1ccc(-c2nc(N)nc(C)c2Oc2ccccc2Br)c(O)c1	66.9*	82.6*	2.7	·	-11.1	65.2*	52.7*
Cc1cc(NC(=O)c2ccccc2)nc2c1c(=O)oc1ccccc12	2.9	12.4	0.5	17.9	1.2	·	·
C#CCOCCOCCOCCNc1nc(N2CCN(C(=O)CCCCCCCCCCNC(=O)[C@H]([C@@H](C)CC)n3cc(CCCCCN)nn3)CC2)nc(N2CCN(C(=O)CCCCCCCCCCNC(=O)[C@H](CO)n3cc(CCCCCN)nn3)CC2)n1	89.7*	2.6	-4.2	·	56.2	0.8	·
C=C(C)CNC(=S)NNC(=O)CCn1c2ccc(Cl)cc2c2cc(Cl)ccc21	54.0*	102.2*	10.5	1.6	4.6	17.6	·
CCOc1ccc(-n2c(N)c(-c3nc4ccccc4n3C)c3nc4ccccc4nc32)cc1	62.8*	-5.5	2.2	2.4	5.0	58.6*	65.5*
c1ccc(N2CCN(Cc3ccnc4ccccc34)CC2)cc1	8.7	12.1	28.8	12.3	-4.2	·	·
Cc1[nH]c2ccccc2c1CCNC(=O)c1ccc2c(c1[N+](=O)[O-])C(=O)c1ccccc1C2=O	68.8*	23.7	-1.1	33.4	9.6	20.4	·
COc1ccc(Sc2ccc(-c3nc4cnccn4c3NC3CCCCC3)cc2OC)cc1	85.2*	104.2*	-0.2	·	3.6	-4.4	·
Cc1ccc(N(Cc2ccco2)C(=O)c2ccc(N3CCCCC3)c([N+](=O)[O-])c2)cc1	53.9*	64.4	4.1	0.6	28.8	29.4	·
O=C(NCC[C@@H]1CC[C@@H](NS(=O)(=O)c2ccccc2)[C@@H](CO)O1)c1cc(Cl)cc(Cl)c1	·	·	-1.2	·	·	·	·
CC(C)(C)C(=O)NNC(=O)c1cc(C(C)(C)C)nn1Cc1ccccc1	6.7	-17.9	1.6	3.6	-8.4	·	·
CCc1ccc(-c2cc3c(=O)n(CC(=O)NCCN4CCCCC4C)nc(C)n3n2)cc1 (configuration not stated)	68.3*	80.4*	-0.6	9.8	11.2	24.6	·
COc1ccc(NS(=O)(=O)c2cc(C)ccc2NC(=O)c2cc(C)oc2C)cc1	63.9*	2.6	0.8	8.6	26.3	58.0*	125.6*
COc1ccc(C(=O)c2[nH]c(N)c(C(=O)NCCc3c[nH]c4ccccc34)c2-c2ccccc2Br)cc1	·	·	-0.1	·	·	·	·
COc1cc(/C=C(\CCC(=O)O)c2nc3ccccc3s2)ccc1OCC(=O)Nc1c(Cl)cccc1Cl	-9.1	23.0	-2.1	·	-4.6	·	·
CCOC(=O)c1c(NC(=O)CN2CCN(C(=O)c3ccco3)CC2)sc2c1CCCC2	56.3*	19.8	-0.7	102.7*	0.5	15.1	·
CCOC(=O)c1c(NC(=O)Cc2cccs2)sc(C(=O)NC2CCCCC2)c1C	66.1*	18.6	3.2	-1.7	28.8	14.3	·
COc1ccc(NC(=O)c2cc3c(CO)cnc(C)c3oc2=Nc2cccc(F)c2)c(OC)c1	72.1*	17.4	1.5	3.0	7.1	74.5*	27.9
O=C(c1cnc(Cc2c[nH]c3ccccc23)c(I)c1)N1CCOCC1	·	·	0.7	·	·	·	·
SMILES	Mdm2 MdmX PPI	CSC inhib	MPTP block	Calb FLC	Beta apoptosis	Mdm2 MdmX conf	Full FLuc ctr
Cc1ccc(-n2c(N)c(C(=O)Nc3c(C)n(C)n(-c4ccccc4)c3=O)c3nc4ccccc4nc32)cc1C	50.8*	3.7	·	-2.6	42.0	27.6	·
CC(C)=CCc1cc2c(=O)c3c(O)c4c(cc3oc2c(O)c1O)OC(C)C4(C)C (configuration not stated)	91.7*	4.9	·	94.7*	109.1*	39.1	63.3*
Cn1c(=O)ccc2ccccc21	·	·	-1.5	·	·	·	·
N/C(=N\OC(=O)c1ccc(Br)cc1)c1ccccc1	-115.4	1.1	0.3	3.7	8.1	·	·
Cc1ccc(C(=O)Nc2ccccc2SCC2CSc3nc4ccccc4c(=O)n32)cc1 (configuration not stated)	70.3*	25.2	-3.5	2.6	7.1	46.5*	55.3*
O=C1C=CC(=O)N1c1ccc(Sc2ccc([N+](=O)[O-])cc2)cc1	-22.0	6.7	·	-3.4	-1.8	·	·
O=C(NCC(c1ccco1)N1CCc2ccccc21)C(=O)Nc1ccccc1F (configuration not stated)	22.3	0.3	-1.6	-5.3	-4.1	·	·
Cc1ccc(CN2C(=O)CSCC2(C)C(=O)NCc2ccccc2)cc1 (configuration not stated)	·	·	-0.9	·	·	·	·
CCOC(=O)c1sc(Nc2nc(C)cc(OC)n2)nc1C	6.1	-3.8	0.3	22.4	13.7	·	·
O=C(Nc1nc2ccccc2[nH]1)c1ccccc1F	82.4*	123.6*	-4.5	23.7	88.7*	80.6*	37.6*
COc1ccc(-c2cc(C(F)(F)F)c3c(N)c(C(=O)NCCSC)sc3n2)cc1	0.0	5.4	3.9	53.1	·	·	·
Cc1ccc2ncnc(Nc3ccccc3)c2c1	33.4	33.5	3.9	19.9	13.3	·	·
Cc1cc(C)nc(/N=C(\N)Nc2ccc(S(=O)(=O)O)cc2)n1	18.8	·	-0.8	-21.8	·	·	·
COc1ccc(NC(=O)CCOc2ccccc2C)cc1S(=O)(=O)N1CCCCC1	-14.2	3.4	-2.7	15.0	4.6	·	·
COc1ccc(C2c3c(ncn(CCCN4CCOCC4)c3=N)Oc3ccc4ccccc4c32)cc1OC (configuration not stated)	86.2*	-7.4	-3.0	12.0	-2.4	51.2*	67.3*
Cc1cccc(C(=O)NC(=S)NNC(=O)COc2ccc(Cl)cc2)c1	24.1	·	10.9	?	·	·	·
Cc1ccc(S(=O)(=O)CCC(=O)N(CCCN2CCOCC2)c2nc3ccccc3s2)cc1	63.8*	9.2	-1.9	12.7	·	33.5	·
CC(/C=C(\NC(=O)c1ccccc1)C(=O)N=Nc1c(O)[nH]c2ccc(C)cc12)=C\c1ccccc1	64.3*	15.0	1.3	50.2	34.0	46.7*	81.9*
CCN1CSC(=S)N(Cc2ccc(OC)cc2)C1	69.0*	47.1	0.3	1.4	-6.3	31.6	·

High-throughput results deposited in PubChem by several laboratories.
